Data: PubChem BioAssay
Inconclusive results are not listed. Active and inactive are the calls of the source. Unless noted, the limit is not given here; nearly all actives have AC50 up to about 26 µM.

Legend:
[1] = growth inhibition of DIPG glioma cells, dose response, cell-based, SU-DIPG-XVII, MIPE5.0, CellTiter-Glo, qHTS (AID 1347060); conditions: SU-DIPG-XVII viability, CellTiter-Glo ATP luminescence;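 as to AC50: cells exposed to compound for 48 hours before viability readout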
[2] = growth inhibition of DIPG glioma cells, dose response, cell-based, SU-DIPG-XIII, MIPE4.0, CellTiter-Glo, qHTS (AID 1347061; cut-off not given, nearly all actives have AC50 up to about 37 µM;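 also: cells exposed to compound for 48 hours before readout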); conditions: SU-DIPG-XIII viability, CellTiter-Glo ATP luminescence
[3] = growth inhibition of DIPG glioma cells, dose response, cell-based, JHH-DIPG-1, MIPE4.0, CellTiter-Glo, qHTS (AID 1347062; cut-off not given, nearly all actives have AC50 up to about 27 µM;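 as to AC50: cells exposed to compound for two days before readout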); conditions: JHH-DIPG-1 viability, CellTiter-Glo ATP luminescence
[4] = growth inhibition of DIPG glioma cells, dose response, cell-based, SU-DIPG-IV, MIPE4.0, CellTiter-Glo, qHTS (AID 1347063; cut-off not given, nearly all actives have AC50 up to about 30 µM;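 also: compound exposure lasted 48 hours before the viability readout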); conditions: SU-DIPG-IV viability, CellTiter-Glo ATP luminescence
[5] = growth inhibition of DIPG glioma cells, dose response, cell-based, SU-DIPG-XIII, MIPE5.0, CellTiter-Glo, qHTS (AID 1347064; cut-off not given, nearly all actives have AC50 up to about 23 µM;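 as to AC50: cells exposed to compound for 48 hours before the viability read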); conditions: SU-DIPG-XIII viability, CellTiter-Glo ATP luminescence
[6] = viability loss in pontine glioma line – cell-based, SU-DIPG-XXV, MIPE5.0, CellTiter-Glo, qHTS, dose response (AID 1347065); conditions: CellTiter-Glo ATP luminescence;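 also: cells exposed to compound for 48 hours before ATP readout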
[7] = SU-DIPG-VI glioma cell viability, MIPE4.0 library, CellTiter-Glo luminescence, qHTS (AID 1347066; cut-off not given, nearly all actives have AC50 up to about 30 µM;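 also: cells exposed to compound for 48 hours before readout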); conditions: CellTiter-Glo ATP luminescence
[8] = JHH-DIPG-1 glioma cell viability, MIPE5.0 library, CellTiter-Glo luminescence, qHTS (AID 1347067); conditions: JHH-DIPG-1 glioma viability, CellTiter-Glo ATP luminescence;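 also: cells exposed to compound for 48 hours before readout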
[9] = SU-DIPG-XXV glioma cell viability, MIPE5.0 library, qHTS (AID 1347068; cut-off not given, nearly all actives have IC50 up to about 30 µM;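 as to IC50: cells exposed to compound for 48 hours before viability readout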)
[10] = sensitizers of A549 cells to miR-34 induction, primary screen, imaging, A549 dox-inducible miR-34, nuclei and caspase counts (AID 1347080;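 active = compounds whose cell count with miR-34 switched on is under 0.7 times the count with it off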); conditions: A549 miR-34 inducible, Hoechst nuclei count, 48 h
[11] = modifiers of HSF1 nuclear foci, imaging, Selleck Cancer Library (AID 1347162; in the data active = plate-normalised HSF1 focus index below about 0.46); conditions: human cells, at 10 µM; SSMD: measured here: HSF1 foci SSMD mean; cell count: measured here: cell number; plate-normalised HSF1 focus index: stronger effect = lower value
[12] = survival rescue of mitochondrial mutant cells in low glucose, primary screen, MELAS cybrids, Rieske KO mouse fibroblasts, CellTiter-Glo (AID 1508586;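 active = mean z-score across replicates of 1.96 or higher in either the MELAS or the Rieske mutant cell line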;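 also: z relative to plate mean and SD of compound and empty wells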)
[13] = ovarian cancer cell viability with rucaparib, profiling panel, oncology-focused library, rucaparib conditional (AID 1508598;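 active = normalized viability below 100% at a tested concentration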); conditions: patient-derived ovarian cancer cells, CellTiter-Glo viability, 144 h, stronger effect = lower value
[14] = stronger effect = lower value, cell number ratio, induced over uninduced
[15] = measured here: relative caspase fold change +Dox/-Dox
[16] = measured here: total cells with miR-34 induction, stronger effect = lower value
[17] = measured here: total cells without miR-34 induction

O=C(O)[C@@H](c1ccc(OCc2ccc3ccccc3n2)cc1)C1CCCC1
inactive: outcome [1] | outcome [2] | outcome [3] | outcome [4] | outcome [5] | outcome [6] | outcome [7] | outcome [8] | outcome [9]

C=CC(=O)Nc1cccc(Oc2nc(Nc3ccc(N4CCN(C)CC4)cc3OC)ncc2Cl)c1
active: AC50 [1] 3.32 µM | AC50 [3] 20.9 µM | AC50 [4] 14.8 µM | AC50 [5] 6.61 µM | AC50 [6] 4.17 µM | AC50 [7] 16.6 µM | AC50 [8] 8.33 µM | IC50 [9] 2.63 µM | viability ([13]; at 1.25 µM, OCI-C5x cells, without rucaparib) 45.1% | viability ([13]; at 1.25 µM, OCI-P5x cells, without rucaparib) 94.6% | viability ([13]; at 5 µM, OCI-C5x cells, with rucaparib 10 µM, 100% = cells with rucaparib alone) 91.6% | viability ([13]; at 5 µM, OCI-P5x cells, without rucaparib) 67.9%
5190: cell count [11]
4420: cell count [10, 16]
inactive: outcome [2] | fold change [10, 14] 0.841 | plate-normalised HSF1 focus index [11] 0.843 | z-score ([12]; MELAS cybrid survival, CellTiter-Glo 48 h, stronger effect = higher value) -0.337 | viability ([13]; at 0.000305 µM, OCI-C5x cells, with rucaparib 10 µM, 100% = cells with rucaparib alone) 115% | viability ([13]; at 0.000305 µM, OCI-C5x cells, without rucaparib) 104% | viability ([13]; at 0.000305 µM, OCI-P5x cells, with rucaparib 20 µM, 100% = cells with rucaparib alone) 114% | viability ([13]; at 0.000305 µM, OCI-P5x cells, without rucaparib) 112% | viability ([13]; at 0.00122 µM, OCI-C5x cells, with rucaparib 10 µM, 100% = cells with rucaparib alone) 117% | viability ([13]; at 0.00122 µM, OCI-C5x cells, without rucaparib) 120% | viability ([13]; at 0.00122 µM, OCI-P5x cells, with rucaparib 20 µM, 100% = cells with rucaparib alone) 108% | viability ([13]; at 0.00122 µM, OCI-P5x cells, without rucaparib) 114% | viability ([13]; at 0.00488 µM, OCI-C5x cells, with rucaparib 10 µM, 100% = cells with rucaparib alone) 107% | viability ([13]; at 0.00488 µM, OCI-C5x cells, without rucaparib) 118% | viability ([13]; at 0.00488 µM, OCI-P5x cells, with rucaparib 20 µM, 100% = cells with rucaparib alone) 119% | viability ([13]; at 0.00488 µM, OCI-P5x cells, without rucaparib) 118% | viability ([13]; at 0.0195 µM, OCI-C5x cells, with rucaparib 10 µM, 100% = cells with rucaparib alone) 115% | viability ([13]; at 0.0195 µM, OCI-C5x cells, without rucaparib) 112% | viability ([13]; at 0.0195 µM, OCI-P5x cells, with rucaparib 20 µM, 100% = cells with rucaparib alone) 108% | viability ([13]; at 0.0195 µM, OCI-P5x cells, without rucaparib) 118% | viability ([13]; at 0.0781 µM, OCI-C5x cells, with rucaparib 10 µM, 100% = cells with rucaparib alone) 119% | viability ([13]; at 0.0781 µM, OCI-C5x cells, without rucaparib) 116% | viability ([13]; at 0.0781 µM, OCI-P5x cells, with rucaparib 20 µM, 100% = cells with rucaparib alone) 115% | viability ([13]; at 0.0781 µM, OCI-P5x cells, without rucaparib) 115% | viability ([13]; at 0.313 µM, OCI-C5x cells, with rucaparib 10 µM, 100% = cells with rucaparib alone) 115% | viability ([13]; at 0.313 µM, OCI-C5x cells, without rucaparib) 120% | viability ([13]; at 0.313 µM, OCI-P5x cells, with rucaparib 20 µM, 100% = cells with rucaparib alone) 119% | viability ([13]; at 0.313 µM, OCI-P5x cells, without rucaparib) 118% | viability ([13]; at 1.25 µM, OCI-C5x cells, with rucaparib 10 µM, 100% = cells with rucaparib alone) 106% | viability ([13]; at 1.25 µM, OCI-P5x cells, with rucaparib 20 µM, 100% = cells with rucaparib alone) 108% | viability ([13]; at 5 µM, OCI-C5x cells, without rucaparib) 115% | viability ([13]; at 5 µM, OCI-P5x cells, with rucaparib 20 µM, 100% = cells with rucaparib alone) 104%
0.584: z-score ([12]; Rieske KO mouse fibroblast survival, CellTiter-Glo 72 h)
5250: cell count [10, 17]
-3.65: SSMD [11]
0.924: fold change [10, 15]

O=C1NC(O)CCN1[C@@H]1O[C@H](CO)[C@@H](O)[C@H]1O (stereo partly drawn)
inactive: outcome [1] | outcome [2] | outcome [3] | outcome [4] | outcome [5] | outcome [6] | outcome [7] | outcome [8] | outcome [9]

CC(C)(C)c1cc(C(=O)O)c(NC(=O)Nc2ccc3[nH]ncc3c2)s1
inactive: outcome [1] | outcome [2] | outcome [3] | outcome [4] | outcome [5] | outcome [6] | outcome [7] | outcome [8] | outcome [9]

Nc1nc(-c2nn(Cc3ccccc3F)c3ncccc23)nc(N)c1N1CCOCC1
inactive: outcome [1] | outcome [2] | outcome [3] | outcome [4] | outcome [5] | outcome [6] | outcome [7] | outcome [8] | outcome [9]

CC(C)[C@H](O)C(=O)N[C@@H](C)C(=O)N[C@@H]1C(=O)N(C)CCc2ccccc21
inactive: outcome [1] | outcome [2] | outcome [3] | outcome [4] | outcome [5] | outcome [6] | outcome [7] | outcome [8] | outcome [9]

O=C1NC(=O)/C(=C/c2ccc3nccc(-c4ccncc4)c3c2)S1
active: AC50 [1] 1.18 µM | AC50 [2] 0.743 µM | AC50 [3] 1.05 µM | AC50 [4] 0.0833 µM | AC50 [5] 1.48 µM | AC50 [6] 0.468 µM | AC50 [7] 0.264 µM | AC50 [8] 1.48 µM | IC50 [9] 1.32 µM

Cn1cc(C[C@@H](N)C(=O)O)c2ccccc21
inactive: outcome [1] | outcome [2] | outcome [3] | outcome [4] | outcome [5] | outcome [6] | outcome [7] | outcome [8] | outcome [9]

C=CCNC1=C2C[C@@H](C)C[C@H](OC)[C@H](O)[C@@H](C)/C=C(\C)[C@H](OC(N)=O)[C@@H](OC)/C=C\C=C(/C)C(=O)NC(=CC1=O)C2=O
active: AC50 [1] 1.18 µM | AC50 [2] 1.05 µM | AC50 [3] 2.64 µM | AC50 [4] 0.118 µM | AC50 [6] 7.42 µM | AC50 [7] 14.8 µM | AC50 [8] 0.934 µM | IC50 [9] 10.5 µM
1900: cell count [10, 17]
1.33: fold change [10, 15]
1940: cell count [10, 16]
inactive: outcome [5] | fold change [10, 14] 1.02

OCCCNc1cc(-c2ccnc(Nc3cccc(Cl)c3)n2)ccn1
inactive: outcome [7]
active: AC50 [1] 0.132 µM | AC50 [2] 0.148 µM | AC50 [3] 0.148 µM | AC50 [4] 0.0526 µM | AC50 [5] 0.0833 µM | AC50 [6] 0.132 µM | AC50 [8] 0.118 µM | IC50 [9] 0.148 µM

CC1=C(CO)C(=O)O[C@@H]([C@@H](C)[C@H]2CC[C@H]3[C@@H]4C[C@H]5O[C@]56[C@@H](O)C=CC(=O)[C@]6(C)[C@H]4CC[C@]23C)C1
active: AC50 [1] 1.48 µM | AC50 [2] 1.87 µM | AC50 [3] 1.18 µM | AC50 [4] 0.332 µM | AC50 [5] 1.05 µM | AC50 [6] 1.48 µM | AC50 [7] 0.743 µM | AC50 [8] 1.32 µM | IC50 [9] 2.35 µM

CO[C@H]1/C=C\C=C(\C)C(=O)NC2=CC(=O)C(NCCN(C)C)=C(C[C@@H](C)C[C@H](OC)[C@H](O)[C@@H](C)/C=C(/C)[C@@H]1OC(N)=O)C2=O
active: AC50 [1] 0.0525 µM | AC50 [2] 0.0833 µM | AC50 [3] 0.187 µM | AC50 [4] 0.0132 µM | AC50 [5] 0.118 µM | AC50 [6] 0.235 µM | AC50 [7] 5.26 µM | AC50 [8] 0.0742 µM | IC50 [9] 1.18 µM
